Growth data for 13 molecules are collected here from PubChem BioAssay (NCI).

About 83,000 compounds went through this panel and 20% of them were active in at least one assay; those are over-represented in the sample as a whole.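 Cell lines were cultured in 96-well plates, exposed to a single compound concentration, and assessed for percent growth 48 hours later.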 Unmarked numbers belong to inactive results. Activity calls are given as the source filed them. Rule for the calls: active = growth percent below 10; inactive = the rest.

The test concerns HL-60(TB) leukemia. Put plainly: NCI-60 one-dose screen, 48 h (100 = growth as untreated, 0 = no growth, -100 = all killed). Particulars: 10 µM unless noted.
Turning to `COc1ccc(CCN2CCCn3c2nc2ccccc2c3=O)cc1`, the growth was -5.2% (active). For `N#C/C(=C/C=C/c1cccc(Cl)c1)S(=O)c1ccccc1` (stereo not drawn), the growth was -18.9% (active). In the case of `C#Cc1nc(Nc2cc(C)[nH]n2)c2ccccc2n1` it was -38.8% (active); in that of `OCc1ccccn1`, 102%; in that of `CC1(C)NCCC[C@]2(C)[C@H]3CC[C@H]4[C@H]5[C@H](C(=O)/C=C/c6cccnc6)CCC[C@]5(CO)CC[C@@]4(C)[C@]3(C)CC[C@@H]12`, 23.9%.

With `COc1ccc2c(CCCc3ccc(Cl)cc3Cl)c3[n+](cc2c1OC)CCc1cc2c(cc1-3)OCO2`, the growth is -41.4% (active).

Turning to `C=C1C(=O)O[C@H]2[C@H]1CC/C(COC(=O)CCCCC(=O)OC/C1=C/CC[C@@]3(C)O[C@H]3[C@H]3OC(=O)C(=C)[C@@H]3CC1)=C\CC[C@@]1(C)O[C@@H]21`, the growth is 2.37% (active).

Consider `CC(=O)c1ccc(C)c(N)c1`, for which the growth was 94.8%. In the case of `COc1nc2ccccc2cc1-c1nc2c(cnn2-c2ccc(Br)cc2)c(=O)[nH]1` it was 8.57% (active); in that of `CCN1Cc2nc3sc(C)c(C)c3c(=O)n2C=C1C`, 1.07% (active). In the case of `Clc1cn2cc(-c3ccc(Cl)c(Cl)c3Cl)nc2s1` it was 85.3%; in that of `O=C(CN1CCOCC1)Nc1ccc2ncnc(Nc3ccc(Oc4cccc(C(F)(F)F)c4)c(Cl)c3)c2c1`, 70.1%. In the case of `C=C(C)[C@@H]1CC[C@]2(C(=O)OCCOCCOCC[P+](c3ccccc3)(c3ccccc3)c3ccccc3)CC[C@]3(C)[C@H](CC[C@@H]4[C@@]5(C)CC[C@H](OC(C)=O)C(C)(C)[C@@H]5CC[C@]43C)[C@@H]12` it was -62.3% (active).
